Measured values reported in PubChem BioAssay (NCI).
Where “and” joins values, the source holds several entries; their conditions need not be identical. Equal values may be shown once. Compounds without any hit were thinned out: in the full panel of roughly 83,000, 20% have a hit.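 Negative percent growth values reflect cell death: -40 means 40% of the cells present at the start died, and -100 means all died.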 Calls of active or inactive are those of the source. How the source made its calls: active means growth percent below 10; inactive means the rest.

system: SW-620 colon; assay: NCI-60 one-dose screen, 48 h (100 = growth as untreated, 0 = no growth, -100 = all killed); conditions: 10 µM unless noted

| Compound | growth |
| --- | --- |
| COc1cc(/C=N/NC(=O)c2ccc(OCc3nc4ccc(C)cc4[nH]3)cc2)cc(OC)c1OC | 40.7% (inactive) |
| COc1ccccc1/C=C/c1cccc(NC(=S)NCCCCN(C)C)c1 | 5.09% (active) |
| CC1(C)CC(=O)C2=C(C1)OC(N)=C(c1nc3ccccc3[nH]1)C2c1ccc(Cl)cc1 (configuration not stated) | 81% (inactive) and 104% (inactive) |
| O=C1CCC(N2C(=O)c3cccc(NCCCCCC(=O)N4CCN(c5ccc6nc7c(nc6c5C(F)(F)F)C(=O)c5ncccc5C7=O)CC4)c3C2=O)C(=O)N1 (configuration not stated) | -50.9% (active) |

system: MCF7 breast; assay: as above; conditions: 10 µM unless noted

| Compound | growth |
| --- | --- |
| CN1CCN(C(=O)Oc2cc3c(c4ccccc24)[C@H](CCl)CN3C(=O)c2cc3cc(OCCCN4CCC4)ccc3[nH]2)[C@H]2CSSC[C@H]21 | 3.7% (active) |
| N#Cc1cc(-c2ccc3ncnc(N4CCc5cc(F)c(Cl)cc54)c3c2)cnc1N | 4.81% (active) |
| CC1=NN(C2=NC(=O)C(CC(=O)Nc3ccccc3C(F)(F)F)S2)C(c2ccc(N(C)C)cc2)C1 (configuration not stated) | 23.4% (inactive) |
| O=C1Nc2ccccc2/C1=C/C(=O)c1cc2ccccc2oc1=O | 53.3% (inactive) |
| Cc1ccccc1NC(=O)c1cccc(NC(=O)CCl)c1 | 19.2% (inactive) |
| Cn1cc(-c2cc(N)n3nc(-c4c[nH]c5ccccc45)cc3n2)c2cc(Br)ccc21 | -73.9% (active) |
| Nc1nc2cc(-c3ccc4ncnc(NCc5ccccc5)c4c3)ccc2o1 | -25.6% (active) |
| O=C(N/N=C/c1ccc(-c2cccc([N+](=O)[O-])c2)s1)c1[nH]c2ccc(Br)cc2c1-c1ccccc1 | 54.4% (inactive) |
